Test results as given in PubChem BioAssay.
Activity calls are given as the source filed them.

Target: Homeobox protein Hox-A13 (Mus musculus) (UniProt Q62424)
Experiment: disruptors of Hoxa13 oligonucleotide interaction – biochemical, fluorescence polarization, labeled oligonucleotide, primary screen (AID 1185)
Settings: Hoxa13:DNA binding, 15 min, higher = more signal, called active from +8 up or from −8 down

Homeobox protein Hox-A13 (Mus musculus), sequence (Q62424 whole entry, looked up): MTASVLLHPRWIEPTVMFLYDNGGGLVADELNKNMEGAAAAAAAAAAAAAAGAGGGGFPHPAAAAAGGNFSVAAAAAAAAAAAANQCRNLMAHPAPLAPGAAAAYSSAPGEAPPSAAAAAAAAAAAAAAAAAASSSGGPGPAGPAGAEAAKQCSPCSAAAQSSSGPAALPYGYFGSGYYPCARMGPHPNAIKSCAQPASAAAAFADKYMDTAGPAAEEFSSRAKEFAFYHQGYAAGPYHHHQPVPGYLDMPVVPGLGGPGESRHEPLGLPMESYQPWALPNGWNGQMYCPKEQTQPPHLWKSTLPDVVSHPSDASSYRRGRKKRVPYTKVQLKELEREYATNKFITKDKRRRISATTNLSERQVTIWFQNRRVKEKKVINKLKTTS

z-score, inactive:
CC(C)=NOCc1cccc(-c2cc(-c3ccccc3)no2)c1 0.515, O=C1[C@H]2[C@H]3[C@H](O)[C@H](O)CC(=NOC[C@@H](O)COCc4ccco4)[C@H]3CC[C@H]2C(=O)N1Cc1ccc2c(c1)OCO2 -0.743, O=C1C[C@@H](O)[C@@H](O)[C@@H]2[C@@H]3C(=O)N(C4CCCCC4)C(=O)[C@@H]3CC[C@H]12 0.34, C[C@@H]1CCC2C(=O)N(Cc3ccccc3)C[C@@H](O)CN2[C@H]1c1ccc(Br)cc1 (stereo not given in full) -3.92, CCOC(=O)CCN1C(=O)[C@H]2[C@H]3[C@H](O)[C@H](O)CC(=NOCc4ccccc4)[C@@H]3CC[C@H]2C1=O -4.34, O=C1[C@H]2[C@H]3[C@H](O)[C@H](O)CC(=NOC[C@@H](O)COCc4ccco4)[C@H]3CC[C@H]2C(=O)N1C1CCCCC1 -0.271, COc1ccc(OC[C@H]2Cc3c(-c4ccccc4)nc4c(c3CO2)CN(CCOc2ccccc2)CC4)cc1 -2.66, CCOC(=O)[C@H](Cc1ccccc1)NC(=O)CCC1CC(OC(=O)NCCc2ccc(F)cc2)CC2(CCCC(COC(=O)NCC(c3ccccc3)c3ccccc3)O2)O1 (stereo not given in full) -4.95, C#CCCCON=C1C[C@@H](O)[C@@H](O)[C@@H]2[C@@H]3C(=O)N(CCC(=O)OCC)C(=O)[C@@H]3CC[C@@H]12 -5.09, CCCC[C@@H](O)C1=C(C)C[C@H]2C(=O)N(Cc3ccccc3)C(=O)[C@H]2[C@H]1CO -3.33
